Laboratory results: PubChem BioAssay (Tox21)
Results filed as inconclusive are left out. Where a call stands in place of a potency, no number is given. Calls of active or inactive are those of the source. The call rests on the fitted dose curve.

Biological target: Muscarinic acetylcholine receptor M1 (Homo sapiens) (UniProt P11229)
Assay: Cholinergic receptor muscarinic 1 (CHRM1) small molecule antagonists, cell-based qHTS assay (AID 1963588); further: nearly all actives have a fitted effect of over 40% in size
Conditions: CHRM1-CHO antagonist mode, calcium flux fluorescence; series mostly up to 61.5 µM
Text: National Center for Advancing Translational Sciences [NCATS]
Division of Preclinical Innovation [DPI]
U.S. Environmental Protection Agency [EPA]
National Institutes of Environmental Health Sciences [NIEHS]
National Toxicology Program [NTP]
U.S. Food and Drug Administration [FDA]
The CHRM1 is a muscarinic receptor. This receptor plays a crucial role in learning and memory processes and has long been identified as a promising therapeutic target for the improvement of cognitive decline in Alzheimer's disease (AD). The CHRM1-CHO cell line stably expressing human muscarinic acetylcholine receptor M1 (CHRM1) can be used for screening agonists and antagonists of interactions between CHRM1 and its ligands. The CHRM1-CHO Calcium Flux Assay is a homogeneous fluorescence-based assay for detecting the intracellular calcium level using FDSS kinetic plate reader system.
Tox21 Assay Protocol Summary:
CHRM1-CHO cells were dispensed at 1000 cells/3uL/well in 1536-well black-clear bottom plates using a Multidrop Dispenser. After the assay plates were incubated at a 37 C/5% CO2 incubator for 18 h, 3 uL of Dye Loading Buffer was transferred to the assay plate by a Flying Reagent Dispenser. The assay plates were incubated at 37 C for 1h. For antagonist mode, 23 nL of compounds dissolved in DMSO, positive controls or DMSO only was transferred to the assay plate by a pin tool. After 5 min incubation at room temperature, 1.5 uL of acetylcholine at 50nM was added to each well. The fluorescence intensity in the plates was measured using FDSS 7000EX kinetic plate reader for 3 min at 1 sec intervals. Each test compound was measured at 15 concentrations in three independent runs.
Potency means the concentration at half of the fitted maximal effect.

Muscarinic acetylcholine receptor M1 (Homo sapiens), sequence (P11229 whole entry, looked up): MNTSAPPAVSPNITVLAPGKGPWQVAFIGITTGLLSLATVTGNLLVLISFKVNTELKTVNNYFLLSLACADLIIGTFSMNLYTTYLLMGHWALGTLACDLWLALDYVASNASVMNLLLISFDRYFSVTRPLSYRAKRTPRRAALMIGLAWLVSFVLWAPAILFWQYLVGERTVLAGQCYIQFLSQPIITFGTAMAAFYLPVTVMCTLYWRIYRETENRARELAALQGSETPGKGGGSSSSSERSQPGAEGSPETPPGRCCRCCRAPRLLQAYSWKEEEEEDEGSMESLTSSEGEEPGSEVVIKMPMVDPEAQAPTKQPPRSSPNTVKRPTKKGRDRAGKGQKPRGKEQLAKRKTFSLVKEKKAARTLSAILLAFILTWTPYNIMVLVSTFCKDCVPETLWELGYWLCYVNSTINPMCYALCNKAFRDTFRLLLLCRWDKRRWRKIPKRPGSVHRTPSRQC

| SMILES | Potency |
| --- | --- |
| CC1(C)Oc2ccc(C#N)cc2[C@@H](N2CCCC2=O)[C@@H]1O | inactive |
| CC1=CC(C)C(C=O)CC1 (stereo not given) | inactive |
| CCOc1ncc(F)c(=O)[nH]1 | inactive |
| N=c1nc(N2CCCCC2)cc(N)n1O | inactive |
| O=C1OC2(c3cc(Br)c(O)c(Br)c3Oc3c2cc(Br)c(O)c3Br)c2c(Cl)c(Cl)c(Cl)c(Cl)c21 | inactive |
| CC1CCC(C(C)(C)O)CC1 (stereo not given) | inactive |
| Clc1ccc2c(c1)Nc1ccccc1S2 | inactive |
| O=C(O)c1cc(C(=O)O)cc([N+](=O)[O-])c1 | inactive |
| CC1CCCC(=O)C1=O (stereo not given) | inactive |
| Cn1ccnc1 | inactive |
| Cc1occc1SSc1ccoc1C | inactive |
| COc1cc(N)c(Cl)cc1C(=O)NC1CCN(Cc2ccccc2)CC1 | inactive |
| CC(=O)CC(=O)Nc1ccccc1 | inactive |
| C=C(C)[C@H]1CC=C(C)C(=O)C1 | inactive |
| C1=CCC2CC=CC2C1 (stereo not given) | 3.34 µM (active) |
| CC1CNCC(C)O1 (stereo not given) | inactive |
| CC1(C)C(O)C(C)(C)C1O (stereo not given) | inactive |
| CC(C)N=C=NC(C)C | inactive |
| CCC(=O)OC | inactive |
| Cc1onc(-c2ccccc2)c1C(=O)Cl | inactive |

| SMILES | Potency |
| --- | --- |
| CNCCO | inactive |
| Cc1ccc(C(C)C)cc1O | inactive |
| CCCCCC(C)=O | inactive |
| NCCNCCN | inactive |
| N[C@@H](CCC(=O)Nc1ccc([N+](=O)[O-])cc1)C(=O)O | inactive |
| C=CC(O)CCCCC (stereo not given) | inactive |
| CCCCC(CC)COP(=O)(O)OCC(CC)CCCC (stereo not given) | inactive |
| CCC(C)SSC(C)CC (stereo not given) | inactive |
| COc1ccc(N=[N+]([O-])c2ccc(OC)cc2)cc1 | inactive |
| COC(=O)CC(C(C)=O)C(=O)OC (stereo not given) | inactive |
| COc1cc(CCC(C)=O)ccc1O | inactive |
| CCCCCCCCCCC | inactive |
| CC(C)C(=O)O | inactive |
| CCC(C)c1ccccc1O (stereo not given) | inactive |
| O=c1[nH]c2ccc(Cl)cc2o1 | inactive |
| Cc1ncsc1CCO | inactive |
| CCc1ccc(Br)cc1 | inactive |
| COC(=O)CCC(=O)O | inactive |
| O=c1[nH][nH]c(=O)c2cc([N+](=O)[O-])ccc12 | inactive |
| CC1=CC(=O)NS(=O)(=O)O1 | inactive |
